Results on 66 molecules are retold here after ChEMBL document CHEMBL4513216, “Probing the Open Global Health Chemical Diversity Library for Multistage-Active Starting Points for Next-Generation Antimalarials” (ACS Infect Dis, 2020).

In all, about 69,000 compounds went through this assay and about 8,600 (12%) showed an effect of 50% or more. What follows is part of a selection rich in strong results, with near analogues and random picks from the rest.

The test system of the experiment is Plasmodium berghei. The experiment in a line: Screen against P. berghei liver stage (PbLuc), transformed with Luciferase, at 10uM. It counts as functional, HepG2. As to conditions: tested at 10 uM.
For the molecule `Cc1cc(-c2cnc(N3CCOCC3)nc2-c2cccnc2C)on1`, the INHIBITION is reported as -2.11%.
With `Cc1nccn1-c1cccc(C2CCCN(C(=O)c3cc[nH]n3)C2)n1` (stereo unspecified) the figure was 53.8%; with `CC(C)(C)C(CCO)NC(=O)Nc1ccccc1` (stereo unspecified), 43.7%.
For the molecule `CC1CCC(O)(CSc2nnnn2C)CC1` (stereo unspecified), the INHIBITION is reported as 4.52%.
With `CC(C)(C)NC(=O)CNc1ncccn1` the figure was -1.85%.
On to `CC(=O)N1Cc2ccccc2C[C@H]1C(=O)N(C)CCc1ccccn1`, for which the INHIBITION is given as 58.1%.
Regarding `Cc1nc(CN2CCN(C(C)c3nc(C4CC4)no3)CC2)oc1C` (stereo unspecified), the INHIBITION is on record as 4.75%.
`COCCC(=O)N1CCC2(CCN(Cc3cccc(F)c3)CC2)CC1`: the INHIBITION is on record as 45.1%.
With `c1ncn(CC2CN(Cc3csc(C4CCCC4)n3)CCO2)n1` (stereo unspecified) the figure was 58.3%; with `CS(=O)(=O)NCCn1ccc(-c2cccs2)n1`, 22.5%.
For the molecule `CO[C@H]1CCN(c2nnc(C)s2)C[C@@H]1Cc1ccccc1`, the INHIBITION was determined as -13.7%.
As for `Cc1cc(C)c2cc(CNCC3CCCO3)c3nn(C)c(=O)n3c2c1` (stereo unspecified), the INHIBITION stood at 55.2%.
With `Cc1ccc(C(NC(=O)CCCN2CCCCC2)C(=O)O)cc1` (stereo unspecified) the figure was -18.9%.
With `Cc1cc2c(N)nc(=O)n(CC(=O)Nc3cccc(Cl)c3)c2s1`, the INHIBITION is given as 76.9%.
Take `CCCS(=O)(=O)N1CCO[C@H]2[C@@H](Oc3cccnc3)CC[C@@H]21`: the INHIBITION is on record as 10.5%.
For the molecule `CN(c1cccnn1)C1CCN(C(=O)c2n[nH]c3c2CCC3)CC1`, the INHIBITION amounted to -16.7%.
As for `Cc1cc(N2CCC(c3n[nH]c4nccnc34)CC2)ncn1`, the INHIBITION was found to be 58.1%.
Turning to `Cc1nc(CN2CCN(c3ccc(Cl)cn3)CC2)no1`, the INHIBITION was -52.4%.
With `O=c1[nH]c(N2CC(O)C2)nc2c1cnn2-c1ccccc1`, the INHIBITION is given as 17.1%.
As for `O=C(Cn1ccc2ccc(F)cc21)NC[C@@H]1CCCN2CCCC[C@H]12`, the figure is 58.3%.
Turning to `Cc1ccc(F)cc1S(=O)(=O)NCc1[nH]ncc1Br`, the INHIBITION is given as 1.62%.
As for `CN(C)C(=O)CCS(=O)(=O)Cc1cc(Cl)c2c(c1)OCCO2`, the figure is 54.4%; as for `CN(C)C(=O)Cn1c(C2CC2)c(CN2CCC(O)CC2)c2cccnc21`, -8.58%.
Take `O=C(C1CCCC1)N1CCC(c2ccnc(Nc3cnccn3)n2)C1` (stereo unspecified): the INHIBITION came out at 22%.
As to `CNc1cccc(C2CCCN(C(=O)c3cccnc3)C2)n1` (stereo unspecified), the INHIBITION is 35.2%.
Consider `CN(C)C(=O)[C@@H]1CCO[C@@H]2CCN(CCc3ccccc3)C[C@@H]21`, for which the INHIBITION is 28.5%.
`Cc1ccc(F)c(S(=O)(=O)Nc2cn(C)cc(Br)c2=O)c1`: the INHIBITION is 8.53%.
On to `Cn1cc(C(=O)N2CCCC(c3ccncc3)C2)cn1` (stereo unspecified), for which the INHIBITION is -16.5%.
As for `O=C(CNc1cc(-c2ccccc2)nc2ccnn12)NC1CC1`, the INHIBITION stood at -35%.
`Cn1ccnc1N1CCN(C(=O)Cc2ccc(F)cc2)CC1`: the INHIBITION is reported as 0%.
Consider `CCN1CCCC(c2cc(Nc3cnccn3)nc(C)n2)C1` (stereo unspecified), for which the INHIBITION stood at -2.11%.
On to `O=C(NCCCN1CCCCC1)c1n[nH]c(=O)c2ccccc12`, for which the INHIBITION came to 14.4%.
For `CC(C)C(=O)NS(=O)(=O)c1ccc(C#N)cc1C(F)(F)F`, the INHIBITION is on record as -4.94%.
Regarding `O=C(NC1CCCN(c2ccccc2Cl)C1)c1nc(=O)[nH][nH]1` (stereo unspecified), the INHIBITION is -6.05%.
With `CCCc1nc(C)cc(N2CCNC(C(=O)NCc3cccnc3)C2)n1` (stereo unspecified) the figure was 59.1%; with `COCCC1(CO)CCCN(C(=O)c2cc(Cl)ccc2F)C1` (stereo unspecified), -2.43%.
For `CC(C)=CCN1CCN(C(=O)c2cc(C(C)C)no2)[C@H]2CS(=O)(=O)C[C@H]21`, the INHIBITION is listed as -7.25%.
`COc1ccc(CCNC(=O)C2CCC(Cn3cnnn3)CC2)cc1` (stereo unspecified): the INHIBITION stood at 22.9%.
For the molecule `Cc1cc(COc2ccc(OC3CCCCNC3=O)cc2)on1` (stereo unspecified), the INHIBITION is -26.1%.
Take `O=C(C1CCOCC1)N1CCc2ncc(CN3CCCC3)n2CC1`: the INHIBITION was found to be 29.9%.
Consider `NC(=O)c1ccc(C(=O)N2CCCCC2Cn2cccn2)s1` (stereo unspecified), for which the INHIBITION is given as 53.9%.
With `CCNC(=O)c1ccc(NC(=O)N(C)Cc2cc(C)on2)cc1` the figure was -41.4%; with `Cc1ccc(-c2nc(CN3CCOCC3)no2)cc1N1CCNC1=O`, 30%; with `c1nc2c(c(C3CC3)n1)CCN(CC1CCOC1)CC2` (stereo unspecified), 13.6%.
As for `CN1[C@H](CO)C[C@H](CNCc2ccc(CO)o2)[C@@H]1c1ccccc1F`, the figure is 28.7%; as for `O=C(Cc1cccs1)N1Cc2nc(COCC3CC3)oc2C1`, 18.6%; as for `O=C(c1ccncc1)N1CCOC2(COCCN(c3cccnc3)C2)C1` (stereo unspecified), 31.4%.
`Cc1nc(CN2CCc3nn(C)c(=O)cc3C2)oc1C`: the INHIBITION is reported as -3.7%.
For `CN(C(=O)c1ccc[nH]1)C1CC(=O)N(Cc2ccccc2)C1=O` (stereo unspecified), the INHIBITION is 15.2%.
As for `CC(=O)NCCNC(=O)c1sc(-c2ccc(Cl)cc2)nc1C`, the figure is -14.75%; as for `CC(C)c1nc(CN(C)Cc2ccc(O)c(Cl)c2)cs1`, 17.1%; as for `Cn1cnc2c1C(COCC1CCOCC1)CN(C(=O)c1ccco1)C2` (stereo unspecified), 64.9%.
On to `COCCn1cc2c(n1)C(CNCc1cccc(OC)c1)OCC2` (stereo unspecified), for which the INHIBITION stood at 17.4%.
For `CC(C)(C)n1ncc(NCC(O)c2ccccc2)c(Cl)c1=O` (stereo unspecified), the INHIBITION is listed as 77.7%.
Turning to `O=C(CCN1CCCO1)N1CC[C@@H](c2ccc3ccccc3c2)[C@H](O)C1`, the INHIBITION is 8.74%.
As to `Cc1nc(-c2ccc(F)cc2)cc(C2CCNCC2)n1`, the INHIBITION turned out to be 54.5%.
Regarding `CO[C@H]1CN(C(=O)c2cccc(C)n2)CC[C@@]12CCCO2`, the INHIBITION is 21.7%.
Take `O=C(NCc1ccco1)c1cccc(CN2CCCC2CO)c1` (stereo unspecified): the INHIBITION was 5.58%.
As for `O=C(Cc1ccccn1)N1CCC(O)(Cn2ccc3ccncc32)CC1`, the figure is -21.4%.
For the molecule `CCC[C@@H]1CN(C(=O)c2ccccc2C(C)=O)C[C@H]1N(C)C`, the INHIBITION is 8.92%.
As for `CC(=O)N1CCC(c2ccnc(Nc3cnccn3)n2)C1` (stereo unspecified), the figure is 50.6%; as for `Cc1nnsc1C(=O)N1CCCCC1c1cc2nc(C)c(C)c(O)n2n1` (stereo unspecified), 19.3%.
For `c1cncc(CN2Cc3nccn3CC(Cn3cccn3)C2)c1` (stereo unspecified), the INHIBITION is given as 30.3%.
With `COCC(=O)N1CC2=CC(C)(C)COc3ccc(OC)c(c32)C1`, the INHIBITION is given as 48%.
With `O=C(Nc1ccccc1)N1CCn2c(nnc2C2CCNCC2)C1` the figure was 11.8%; with `COc1cc(CNC(=O)COC2CCCCC2)ccc1O`, 26.5%.
